Test results taken from publication PMC7862700, “An all-to-all approach to the identification of sequence-specific readers for epigenetic DNA modifications on cytosine”.

Assays:
Assay in all cases: DAPPL (digital affinity profiling via proximity ligation, sequencing); 10 mM Tris-HCl pH 7.5, 50 mM NaCl, 1 mM DTT, 4% glycerol, room temperature, 30 min; GST-TFs on glutathione beads, 16-mer random dsDNA library, 0.1% formaldehyde crosslink after washing; high values mean tight binding
FEV = molecular target: T1, FEV (Homo sapiens, UniProt Q99581 1-238); conditions: protein: recombinant; tags: N-terminal GST; dsDNA, one strand shown
T1 sequence: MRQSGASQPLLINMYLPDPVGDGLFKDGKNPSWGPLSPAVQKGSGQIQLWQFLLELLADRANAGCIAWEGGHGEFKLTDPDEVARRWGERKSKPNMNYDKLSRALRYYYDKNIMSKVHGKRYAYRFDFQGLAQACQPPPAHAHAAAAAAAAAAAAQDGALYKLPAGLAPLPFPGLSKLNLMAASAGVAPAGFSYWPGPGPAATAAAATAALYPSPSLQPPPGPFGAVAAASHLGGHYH
How it was run: (§1)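 Binding signal is each hexamer's read frequency for a factor divided by its frequency in the tag-only sample. The factors were GST-fused human transcription factors from yeast, captured on glutathione beads, DNA-barcoded and pooled with that sample. Pools were incubated with 200 nmole of a random double-stranded 16-mer DNA library in Tris/NaCl/DTT/glycerol buffer at room temperature for 30 min, then washed, crosslinked with 0.1% formaldehyde, proximity-ligated with BsaI/T4 ligase (1 h, 37 °C), PCR-amplified and sequenced on an Illumina NextSeq500.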

ETV5 = ETV5 (Homo sapiens, UniProt P41161 1-510); conditions: protein: recombinant; tags: N-terminal GST; dsDNA, one strand shown
How it was run: as §1

HSF1 = HSF1 (Homo sapiens, UniProt Q00613 1-529); conditions: protein: recombinant; tags: N-terminal GST; chain copies: 3; dsDNA, one strand shown
How it was run: as §1

SPIC = molecular target: T2, SPIC (Homo sapiens, UniProt Q8N5J4 1-248); conditions: protein: recombinant; tags: N-terminal GST; dsDNA, one strand shown
T2 sequence: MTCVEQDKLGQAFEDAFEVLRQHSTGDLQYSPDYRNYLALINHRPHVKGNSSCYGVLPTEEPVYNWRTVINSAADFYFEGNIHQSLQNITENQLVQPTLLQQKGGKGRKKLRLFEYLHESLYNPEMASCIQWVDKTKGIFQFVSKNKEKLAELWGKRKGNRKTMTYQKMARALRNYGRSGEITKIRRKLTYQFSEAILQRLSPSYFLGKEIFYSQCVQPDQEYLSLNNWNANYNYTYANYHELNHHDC
How it was run: as §1

ELF4 = ELF4 (Homo sapiens, UniProt Q99607 1-663); conditions: protein: recombinant; tags: N-terminal GST; dsDNA, one strand shown
How it was run: as §1

ELK4 = molecular target: T3, ELK4 (Homo sapiens, UniProt P28324-2 1-405); conditions: protein: recombinant; tags: N-terminal GST; dsDNA, one strand shown
T3 sequence: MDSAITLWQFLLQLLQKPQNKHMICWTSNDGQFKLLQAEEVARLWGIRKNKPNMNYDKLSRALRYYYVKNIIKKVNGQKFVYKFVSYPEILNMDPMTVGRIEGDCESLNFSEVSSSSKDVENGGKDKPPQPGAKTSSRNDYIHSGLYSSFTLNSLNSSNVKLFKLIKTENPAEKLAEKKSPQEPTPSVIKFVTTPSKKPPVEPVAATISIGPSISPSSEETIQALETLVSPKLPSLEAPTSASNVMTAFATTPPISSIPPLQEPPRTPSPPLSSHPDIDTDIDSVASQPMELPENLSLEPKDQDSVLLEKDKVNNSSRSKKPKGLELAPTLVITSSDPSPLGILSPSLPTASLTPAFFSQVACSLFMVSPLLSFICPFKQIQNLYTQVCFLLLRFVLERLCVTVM
How it was run: as §1

ETV2 = molecular target: T4, ETV2 (Homo sapiens, UniProt O00321 1-342); conditions: protein: recombinant; tags: N-terminal GST; dsDNA, one strand shown
T4 sequence: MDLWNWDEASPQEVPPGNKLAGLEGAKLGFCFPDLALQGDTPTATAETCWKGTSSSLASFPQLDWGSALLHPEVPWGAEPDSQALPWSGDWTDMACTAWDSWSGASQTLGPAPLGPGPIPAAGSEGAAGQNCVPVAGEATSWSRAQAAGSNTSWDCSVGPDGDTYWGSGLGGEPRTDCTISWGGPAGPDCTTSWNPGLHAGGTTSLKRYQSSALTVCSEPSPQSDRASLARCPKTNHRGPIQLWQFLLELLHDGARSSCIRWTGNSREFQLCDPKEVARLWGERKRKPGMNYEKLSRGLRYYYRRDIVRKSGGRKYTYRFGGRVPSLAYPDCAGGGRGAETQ
How it was run: as §1

ELF3 = molecular target: T5, ELF3 (Homo sapiens, UniProt P78545 1-371); conditions: protein: recombinant; tags: N-terminal GST; dsDNA, one strand shown
T5 sequence: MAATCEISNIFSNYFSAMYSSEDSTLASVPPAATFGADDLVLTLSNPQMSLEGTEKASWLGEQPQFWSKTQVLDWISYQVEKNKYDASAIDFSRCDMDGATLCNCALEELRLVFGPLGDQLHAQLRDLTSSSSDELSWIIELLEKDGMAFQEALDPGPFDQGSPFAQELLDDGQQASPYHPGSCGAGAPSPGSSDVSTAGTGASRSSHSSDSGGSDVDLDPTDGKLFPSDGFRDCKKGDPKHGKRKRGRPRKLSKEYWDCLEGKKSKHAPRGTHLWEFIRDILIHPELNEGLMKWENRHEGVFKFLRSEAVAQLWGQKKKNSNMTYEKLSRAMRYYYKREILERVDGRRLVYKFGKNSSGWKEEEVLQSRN
How it was run: as §1

CRX = CRX (Homo sapiens, UniProt O43186 1-299); conditions: protein: recombinant; tags: N-terminal GST; dsDNA, one strand shown
How it was run: as §1

ETV1 = ETV1 (Homo sapiens, UniProt P50549 1-477); conditions: protein: recombinant; tags: N-terminal GST; dsDNA, one strand shown
How it was run: as §1

ETV5, sequence (P41161 whole entry): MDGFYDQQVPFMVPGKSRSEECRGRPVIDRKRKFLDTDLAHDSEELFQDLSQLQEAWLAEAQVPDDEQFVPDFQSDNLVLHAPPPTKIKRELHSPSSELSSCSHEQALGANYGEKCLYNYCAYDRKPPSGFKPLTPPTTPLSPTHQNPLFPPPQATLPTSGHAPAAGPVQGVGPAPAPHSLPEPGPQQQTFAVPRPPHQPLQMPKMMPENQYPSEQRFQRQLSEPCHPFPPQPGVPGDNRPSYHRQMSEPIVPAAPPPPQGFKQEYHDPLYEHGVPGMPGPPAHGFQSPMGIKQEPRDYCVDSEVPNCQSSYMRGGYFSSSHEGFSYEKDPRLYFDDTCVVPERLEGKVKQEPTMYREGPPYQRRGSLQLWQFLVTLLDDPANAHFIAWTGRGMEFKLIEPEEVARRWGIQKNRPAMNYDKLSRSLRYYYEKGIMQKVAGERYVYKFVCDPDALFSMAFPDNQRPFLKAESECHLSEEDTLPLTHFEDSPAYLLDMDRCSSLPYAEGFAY
ELF4, sequence (Q99607 whole entry): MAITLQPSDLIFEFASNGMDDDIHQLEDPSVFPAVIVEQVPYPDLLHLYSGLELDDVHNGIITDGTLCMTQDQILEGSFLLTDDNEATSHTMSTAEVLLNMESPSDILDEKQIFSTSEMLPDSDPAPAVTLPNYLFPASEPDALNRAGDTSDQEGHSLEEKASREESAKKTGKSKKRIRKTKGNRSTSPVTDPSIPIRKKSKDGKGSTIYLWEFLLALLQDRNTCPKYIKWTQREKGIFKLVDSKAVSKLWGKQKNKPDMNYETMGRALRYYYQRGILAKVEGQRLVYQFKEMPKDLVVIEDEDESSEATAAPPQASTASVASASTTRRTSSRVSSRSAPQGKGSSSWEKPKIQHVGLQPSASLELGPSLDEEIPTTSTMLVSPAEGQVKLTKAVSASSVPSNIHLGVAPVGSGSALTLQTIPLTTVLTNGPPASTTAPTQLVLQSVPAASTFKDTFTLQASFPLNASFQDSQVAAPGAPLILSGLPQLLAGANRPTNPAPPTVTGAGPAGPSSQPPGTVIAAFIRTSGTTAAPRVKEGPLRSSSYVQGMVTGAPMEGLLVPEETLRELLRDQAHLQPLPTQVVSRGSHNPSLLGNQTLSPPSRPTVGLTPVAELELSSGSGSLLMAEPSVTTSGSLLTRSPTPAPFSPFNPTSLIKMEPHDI
HSF1, sequence (Q00613 whole entry): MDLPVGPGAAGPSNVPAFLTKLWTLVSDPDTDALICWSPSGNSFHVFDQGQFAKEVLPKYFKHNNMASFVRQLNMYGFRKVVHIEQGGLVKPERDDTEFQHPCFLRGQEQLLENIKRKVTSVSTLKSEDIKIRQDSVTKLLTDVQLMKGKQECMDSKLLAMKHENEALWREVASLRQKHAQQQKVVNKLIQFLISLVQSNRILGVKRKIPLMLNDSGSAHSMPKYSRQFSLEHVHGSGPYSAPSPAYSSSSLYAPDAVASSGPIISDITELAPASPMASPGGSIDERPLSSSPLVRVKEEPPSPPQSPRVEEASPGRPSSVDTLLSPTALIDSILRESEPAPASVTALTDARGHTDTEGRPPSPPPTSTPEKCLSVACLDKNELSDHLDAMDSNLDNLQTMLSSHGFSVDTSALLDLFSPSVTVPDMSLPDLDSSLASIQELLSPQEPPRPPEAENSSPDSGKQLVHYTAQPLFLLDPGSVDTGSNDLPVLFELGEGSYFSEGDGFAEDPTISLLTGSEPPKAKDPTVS
ETV1, sequence (P50549 whole entry): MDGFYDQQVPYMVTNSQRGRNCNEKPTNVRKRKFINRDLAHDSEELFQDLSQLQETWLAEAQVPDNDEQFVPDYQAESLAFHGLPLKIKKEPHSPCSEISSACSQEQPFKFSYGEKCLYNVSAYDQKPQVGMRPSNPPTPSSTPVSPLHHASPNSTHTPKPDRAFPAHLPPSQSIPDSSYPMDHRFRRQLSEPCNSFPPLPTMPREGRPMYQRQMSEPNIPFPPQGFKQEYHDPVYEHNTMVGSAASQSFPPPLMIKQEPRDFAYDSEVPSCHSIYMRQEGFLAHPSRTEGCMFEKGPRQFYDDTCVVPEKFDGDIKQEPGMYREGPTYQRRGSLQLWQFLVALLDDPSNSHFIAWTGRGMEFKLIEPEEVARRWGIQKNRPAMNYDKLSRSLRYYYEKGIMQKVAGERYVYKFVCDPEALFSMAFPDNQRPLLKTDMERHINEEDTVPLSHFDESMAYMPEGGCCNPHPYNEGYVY
CRX, sequence (O43186 whole entry): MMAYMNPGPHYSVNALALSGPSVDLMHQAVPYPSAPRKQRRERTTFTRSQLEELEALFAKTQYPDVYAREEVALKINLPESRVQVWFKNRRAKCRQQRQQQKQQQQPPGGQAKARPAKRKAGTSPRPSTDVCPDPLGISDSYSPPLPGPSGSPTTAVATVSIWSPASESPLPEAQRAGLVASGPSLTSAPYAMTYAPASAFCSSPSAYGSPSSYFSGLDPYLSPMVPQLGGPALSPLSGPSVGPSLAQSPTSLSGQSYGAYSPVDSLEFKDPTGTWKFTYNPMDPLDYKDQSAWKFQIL

AGTTAA
binding signal (FEV): 1.05 fold enrichment (6-mer frequency, TF over GST control)
binding signal (ETV5): 1.1 fold enrichment (6-mer frequency, TF over GST control)
binding signal (HSF1): 1.15 fold enrichment (6-mer frequency, TF over GST control)
binding signal (SPIC): 1.05 fold enrichment (6-mer frequency, TF over GST control)
binding signal (ELF4): 1.15 fold enrichment (6-mer frequency, TF over GST control)
binding signal (ELK4): 1.15 fold enrichment (6-mer frequency, TF over GST control)
binding signal (ETV2): 1.2 fold enrichment (6-mer frequency, TF over GST control)
binding signal (ELF3): 1.09 fold enrichment (6-mer frequency, TF over GST control)
binding signal (CRX): 1.51 fold enrichment (6-mer frequency, TF over GST control)

AATAAC
binding signal (FEV): 1.25 fold enrichment (6-mer frequency, TF over GST control)
binding signal (ETV5): 1.3 fold enrichment (6-mer frequency, TF over GST control)
binding signal (HSF1): 1.27 fold enrichment (6-mer frequency, TF over GST control)
binding signal (SPIC): 1.42 fold enrichment (6-mer frequency, TF over GST control)
binding signal (ELF4): 1.32 fold enrichment (6-mer frequency, TF over GST control)
binding signal (ELK4): 1.13 fold enrichment (6-mer frequency, TF over GST control)
binding signal (ETV2): 1.31 fold enrichment (6-mer frequency, TF over GST control)
binding signal (ELF3): 1.25 fold enrichment (6-mer frequency, TF over GST control)
binding signal (CRX): 1.32 fold enrichment (6-mer frequency, TF over GST control)
binding signal (ETV1): 1.15 fold enrichment (6-mer frequency, TF over GST control)

CCGACG
binding signal (FEV): 1.22 fold enrichment (6-mer frequency, TF over GST control)
binding signal (ETV5): 1.16 fold enrichment (6-mer frequency, TF over GST control)
binding signal (HSF1): 1.02 fold enrichment (6-mer frequency, TF over GST control)
binding signal (SPIC): 1.57 fold enrichment (6-mer frequency, TF over GST control)
binding signal (ELF4): 1.29 fold enrichment (6-mer frequency, TF over GST control)
binding signal (ELK4): 1.22 fold enrichment (6-mer frequency, TF over GST control)
binding signal (ETV2): 1.31 fold enrichment (6-mer frequency, TF over GST control)
binding signal (ELF3): 1.14 fold enrichment (6-mer frequency, TF over GST control)
binding signal (ETV1): 1.2 fold enrichment (6-mer frequency, TF over GST control)

GTTAAG
binding signal (FEV): 1.02 fold enrichment (6-mer frequency, TF over GST control)
binding signal (ETV5): 1.03 fold enrichment (6-mer frequency, TF over GST control)
binding signal (HSF1): 1.3 fold enrichment (6-mer frequency, TF over GST control)
binding signal (SPIC): 1.06 fold enrichment (6-mer frequency, TF over GST control)
binding signal (ELF4): 1.1 fold enrichment (6-mer frequency, TF over GST control)
binding signal (ELK4): 1.06 fold enrichment (6-mer frequency, TF over GST control)
binding signal (ETV2): 1.1 fold enrichment (6-mer frequency, TF over GST control)
binding signal (ELF3): 1.06 fold enrichment (6-mer frequency, TF over GST control)
binding signal (CRX): 1.87 fold enrichment (6-mer frequency, TF over GST control)

TCGACG
binding signal (ETV5): 1.17 fold enrichment (6-mer frequency, TF over GST control)
binding signal (HSF1): 1.15 fold enrichment (6-mer frequency, TF over GST control)
binding signal (SPIC): 1.07 fold enrichment (6-mer frequency, TF over GST control)
binding signal (ELF4): 1.08 fold enrichment (6-mer frequency, TF over GST control)
binding signal (ELK4): 1.08 fold enrichment (6-mer frequency, TF over GST control)
binding signal (ETV2): 1.18 fold enrichment (6-mer frequency, TF over GST control)
binding signal (ELF3): 1.06 fold enrichment (6-mer frequency, TF over GST control)
binding signal (ETV1): 1.05 fold enrichment (6-mer frequency, TF over GST control)

GCAAAA
binding signal (FEV): 1.08 fold enrichment (6-mer frequency, TF over GST control)
binding signal (ETV5): 1.07 fold enrichment (6-mer frequency, TF over GST control)
binding signal (HSF1): 1.01 fold enrichment (6-mer frequency, TF over GST control)
binding signal (SPIC): 1.06 fold enrichment (6-mer frequency, TF over GST control)
binding signal (ELF4): 1.13 fold enrichment (6-mer frequency, TF over GST control)
binding signal (ELK4): 1.16 fold enrichment (6-mer frequency, TF over GST control)
binding signal (ETV2): 1.14 fold enrichment (6-mer frequency, TF over GST control)
binding signal (ELF3): 1.2 fold enrichment (6-mer frequency, TF over GST control)
binding signal (ETV1): 1.14 fold enrichment (6-mer frequency, TF over GST control)

GATTTC
binding signal (FEV): 2.86 fold enrichment (6-mer frequency, TF over GST control)
binding signal (ETV5): 1.92 fold enrichment (6-mer frequency, TF over GST control)
binding signal (HSF1): 1.56 fold enrichment (6-mer frequency, TF over GST control)
binding signal (SPIC): 1.65 fold enrichment (6-mer frequency, TF over GST control)
binding signal (ELF4): 1.7 fold enrichment (6-mer frequency, TF over GST control)
binding signal (ELK4): 1.64 fold enrichment (6-mer frequency, TF over GST control)
binding signal (ETV2): 1.64 fold enrichment (6-mer frequency, TF over GST control)
binding signal (ELF3): 1.62 fold enrichment (6-mer frequency, TF over GST control)
binding signal (CRX): 1.52 fold enrichment (6-mer frequency, TF over GST control)
binding signal (ETV1): 1.79 fold enrichment (6-mer frequency, TF over GST control)

TCCCCA
binding signal (FEV): 1.33 fold enrichment (6-mer frequency, TF over GST control)
binding signal (ETV5): 1.41 fold enrichment (6-mer frequency, TF over GST control)
binding signal (HSF1): 1.3 fold enrichment (6-mer frequency, TF over GST control)
binding signal (SPIC): 1.56 fold enrichment (6-mer frequency, TF over GST control)
binding signal (ELF4): 1.39 fold enrichment (6-mer frequency, TF over GST control)
binding signal (ELK4): 1.58 fold enrichment (6-mer frequency, TF over GST control)
binding signal (ETV2): 1.51 fold enrichment (6-mer frequency, TF over GST control)
binding signal (ELF3): 1.54 fold enrichment (6-mer frequency, TF over GST control)
binding signal (CRX): 1.43 fold enrichment (6-mer frequency, TF over GST control)
binding signal (ETV1): 1.49 fold enrichment (6-mer frequency, TF over GST control)
